The list is not random: actives were taken first. Their share in the collection is about 3%.
Vif imaging – HIV Vif self-association inhibitors, primary screen, imaging, HEK293T, single point; HEK293T cells, Vif self-association by quenched fluorescence, 24 h; inhibition, % at 7.49 µM; 340,000 compounds, 0.35% hits; in the data active = inhibition above about 50%, passing the limit was not always enough; inconclusive = no clear call, values can overlap the other calls; inactive = below about 31%
MITF TRPM1 HTS – activators of MITF-driven TRPM1 promoter reporter, primary screen, cell-based, SK-MEL-5, luciferase, single point | SK-MEL-5 TRPM1-promoter luciferase, 24 h; % of positive control, neutral wells = 0 | AID 588334, 2011 | activation, % at 12.5 µM | 300,000 compounds, 0.75% hits;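 active = mean activation of at least 80% with every replicate also reaching 80%; inconclusive = mean reaches 80% but some replicate falls short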;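 also: 0% = neutral control wells and 100% = parthenolide positive control wells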
Wnt bcat act – Wnt/beta-catenin pathway activators, primary screen, cell-based, plate reader, single point. AID 743398, 2014. 300,000 compounds, 1.2% hits. Wnt/beta-catenin reporter cell assay, activator. activation, % at 9.35 µM; in the data active = activation above about 30%, passing the limit was not always enough; inconclusive = no clear call, values can overlap the other calls;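 also: 0% = neutral control wells and 100% = positive control wells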
PfHsp90 set2 – growth inhibition of PfHsp90-expressing yeast, primary screen, antimalarial PfHsp90 inhibitor project, S. cerevisiae, BacTiter-Glo luminescence, single point, set 2; BacTiter-Glo ATP, 48 h; yeast lacking PDR1 and PDR3 efflux regulators; inhibition, % at 9.4 µM; 310,000 compounds, 0.32% hits; AID 504621, 2011;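 active = every replicate shows inhibition above about 80%, whatever the replicate mean, limit read from the data; inconclusive = mean inhibition reaches the set limit but some replicate falls short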;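 also: 0% = DMSO neutral controls and 100% = 20 µM radicicol positive controls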
N-glyco inh – increase of ERlucT glycosylation luciferase signal, primary screen, N-linked glycosylation inhibitor project, D54 ERlucT cells, luminescence, set 2 | D54 ERlucT glycosylation luciferase reporter, 24 h; percent of 100 nM tunicamycin response | 360,000 compounds, 0.23% hits | reporter increase, % at 12.5 µM;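 active = mean luciferase reporter signal, scaled so untreated is 0 and the glycosylation-blocking control 100, at or above a set limit in every replicate; inconclusive = mean reaches the limit but not every replicate does; inactive = mean below the limit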;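 also: luciferase carries N-glycosylation sites so blocking glycosylation raises the light; 0% = median of neutral control wells and 100% = median of 100 nM tunicamycin wells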
esBAF inh – Bmi1 luciferase reporter increase in mESCs, primary screen, esBAF inhibitor project, mouse ES cells, Bmi1 luciferase knock-in, single point. 350,000 compounds, 2% hits. 24 h; 100% = twice the neutral-well signal. reporter increase, % at 12.5 µM; in the data active = activation above about 40%; inconclusive = no clear call, values can overlap the other calls;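 also: 0% = median of the plate's neutral control wells and 100% = double that signal; a rise in the Bmi1 reporter signal indicates esBAF inhibition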
* marks the source's active call; other numbers are inactive results.

`Cc1ccc(-n2c(SCC(N)=O)nc3c(c2=O)C2(CCCC2)Cc2ccccc2-3)cc1` gave Vif imaging -9.0, MITF TRPM1 HTS -8.2, Wnt bcat act 6.4, PfHsp90 set2 12.2, N-glyco inh -1.8 and esBAF inh -3.8.
Screening O=C(CNC(=O)c1ccc([N+](=O)[O-])cc1)N/N=C\c1ccc(OC(=O)c2ccccc2)cc1 returned Vif imaging 50.2*, MITF TRPM1 HTS -17.9, Wnt bcat act -3.0, PfHsp90 set2 -9.1, N-glyco inh 3.5 and esBAF inh -5.3.
`CC(C)Oc1ccc(C(=O)NC2=NCCS2)cc1` gave Vif imaging -5.8, MITF TRPM1 HTS 25.9, Wnt bcat act -1.2, PfHsp90 set2 10.4 and N-glyco inh -12.1.
For O=C(Nc1ccc2oc(-c3ccccc3)nc2c1)c1ccncc1 the results were Vif imaging -15.4, MITF TRPM1 HTS 19.0, PfHsp90 set2 16.2, N-glyco inh -2.1 and esBAF inh 54.1*.
CCc1ccc(-c2ccc(SCc3ccccn3)nn2)cc1 was read as Vif imaging 10.6, MITF TRPM1 HTS 70.8, Wnt bcat act 12.5, N-glyco inh -1.8 and esBAF inh 63.0*.
For Cc1cc(N/C=C/C(=O)c2ccc(Br)cc2)no1 the results were Vif imaging -7.1, MITF TRPM1 HTS 104.7*, Wnt bcat act 33.1*, PfHsp90 set2 4.2, N-glyco inh 0.7 and esBAF inh 81.4*.
For Cc1ccc2nc(-c3ccc(N4C(=N)SC5CS(=O)(=O)CC54)cc3)sc2c1 (stereo not given) the results were Vif imaging 2.7, MITF TRPM1 HTS 104.2*, PfHsp90 set2 -7.5 and N-glyco inh -4.4.
For O=C(C[C@H]1C[C@H]2c3cc(NS(=O)(=O)c4ccccc4)ccc3O[C@H]2[C@@H](CO)O1)NCC(F)(F)F the results were esBAF inh 1.8.
For CCN(CC)C(=O)c1ccc(COc2ccc(Cl)c(C)c2)o1 the results were Vif imaging -13.1, Wnt bcat act 1.2, PfHsp90 set2 -21.9, N-glyco inh -1.6 and esBAF inh 77.5*.
Cc1cc(C)c(C#N)c(SCc2nnc(-c3ccccc3[N+](=O)[O-])o2)n1 was read as Vif imaging -4.6, MITF TRPM1 HTS 15.4, Wnt bcat act 75.2*, PfHsp90 set2 6.9, N-glyco inh -11.4 and esBAF inh 22.6.
`Cn1c(=N)n(CC(=O)c2cccs2)c2ccccc21` gave Vif imaging 6.8, MITF TRPM1 HTS 11.9, Wnt bcat act 29.2, PfHsp90 set2 10.1, N-glyco inh -5.4 and esBAF inh 44.5*.
COc1ccc(CCNC(=O)c2ccc(CS(=O)(=O)Cc3cccc(C)c3)o2)cc1OC was read as Vif imaging -1.5, MITF TRPM1 HTS -6.6, Wnt bcat act -0.4, PfHsp90 set2 -15.5, N-glyco inh -1.4 and esBAF inh -0.1.
For COc1cc(/C=C(\C#N)c2ccccn2)cc(OC)c1O the results were Vif imaging -3.6, MITF TRPM1 HTS 0.6, Wnt bcat act -3.6, PfHsp90 set2 -5.3, N-glyco inh 22.0 and esBAF inh 2.3.
Screening CCCCc1ccc(NC(=O)N[C@H](C(=O)O)C(C)CC)cc1 (stereo not given in full) returned Vif imaging 3.3, MITF TRPM1 HTS 0.0, PfHsp90 set2 -2.5, N-glyco inh 2.0 and esBAF inh 5.5.
Cn1nc(C(C)(C)C)cc1C(=O)NCc1cc(F)cc2c1OCOC2 was read as Vif imaging -23.2, Wnt bcat act -3.4, PfHsp90 set2 8.3 and N-glyco inh 0.4.
CCOC(=O)c1c(C)[nH]c(C(=O)OCC(=O)N(CC)c2c(N)n(Cc3ccccc3)c(=O)[nH]c2=O)c1C was read as Vif imaging 6.0, MITF TRPM1 HTS -4.9, Wnt bcat act -0.7, N-glyco inh 1.9 and esBAF inh -1.0.
`CCOc1ccc(C2C=C(c3ccccc3)Nc3nnnn32)cc1` (stereo not given) gave Vif imaging -21.2, Wnt bcat act 43.3*, N-glyco inh -6.5 and esBAF inh 51.3*.
Screening Clc1ccc(-c2ccc(CN3CCCCC3)o2)cc1 returned Vif imaging 12.9, Wnt bcat act 2.3, PfHsp90 set2 -0.5, N-glyco inh -2.3 and esBAF inh 11.1.
Screening O=C(C[C@H]1CC[C@H]2[C@@H](COC[C@@H](O)CN2C(=O)c2ccc3c(c2)OCO3)O1)NC1CCCC1 returned esBAF inh 1.5.
Screening COc1cc(OC)c(NC(=O)c2cccc(F)c2)cc1Cl returned Vif imaging -12.6, MITF TRPM1 HTS -6.4, Wnt bcat act -0.1, PfHsp90 set2 11.6 and N-glyco inh 2.6.
For Cc1ccc(CNc2ccc3c(c2)ncn3C(C)C)cc1 the results were Vif imaging -0.6, MITF TRPM1 HTS 88.8*, Wnt bcat act 0.4, PfHsp90 set2 -7.1, N-glyco inh 1.2 and esBAF inh 68.2*.
For CN(C)c1ccc(NC(=O)c2ccc(N3CCOCC3)nc2)cc1 the results were Vif imaging 4.8, MITF TRPM1 HTS 31.6, Wnt bcat act 8.6, PfHsp90 set2 -0.5, N-glyco inh 2.5 and esBAF inh 50.7*.
`CC(C)NC(=O)Nc1ccc2c(c1)CC(=O)N([C@H](C)CO)C[C@H](C)[C@@H](CN(C)Cc1ccc(C(=O)O)cc1)O2` gave esBAF inh -3.9.
For CC(=O)Nc1ccc(-c2nnc(SCC(=O)Nc3ccc4c(c3)oc3ccccc34)n2C)cc1 the results were Vif imaging -7.0, Wnt bcat act 26.9, N-glyco inh 5.7 and esBAF inh 53.4*.
Screening Cc1ccc(-c2nc3ccc([N+](=O)[O-])cc3[nH]2)cc1 returned Vif imaging -4.8, MITF TRPM1 HTS 13.3, Wnt bcat act 19.0, PfHsp90 set2 13.3 and N-glyco inh -15.1.
Cc1coc(C)c1C(=O)Nc1ccc2ccccc2c1 was read as Vif imaging -7.4, MITF TRPM1 HTS 44.5, Wnt bcat act 8.5, PfHsp90 set2 3.9, N-glyco inh -1.9 and esBAF inh 56.7*.
`CN(C)/C=C/C(=O)c1ccc(Cl)cc1` gave Vif imaging 16.4, Wnt bcat act 1.8, PfHsp90 set2 -10.8, N-glyco inh -0.2 and esBAF inh 21.3.
For Cc1nn(C)cc1CN(C)Cc1ccc(OCC(O)CN2CCCCC2)cc1 (stereo not given) the results were Vif imaging 63.7*, MITF TRPM1 HTS 19.8, Wnt bcat act 0.4, PfHsp90 set2 10.9 and N-glyco inh -6.0.
`O=C(c1cc(COc2ccc(F)cc2Cl)on1)N1CC2C[C@@H]3CC1C[C@H](C2)C3` gave Vif imaging 5.7, MITF TRPM1 HTS 37.6, Wnt bcat act 15.0, PfHsp90 set2 -18.2, N-glyco inh -1.5 and esBAF inh 59.2*.
COC(=O)c1ccccc1NC(=O)CSc1nc(N)cc(=O)[nH]1 was read as Vif imaging 1.7, MITF TRPM1 HTS -10.8, Wnt bcat act 0.6, PfHsp90 set2 2.3 and N-glyco inh 6.4.
